Results from PubChem BioAssay AID1851 (National Center for Advancing Translational Sciences (NCATS), 2009).
Among all 16,000 compounds or so, about 5,700 (36%) were called active. About 24% were inconclusive and are not listed. Some of the results follow. Unmarked numbers belong to inactive results. The call rests on the fitted dose curve; in most records, active means well fitted curve in the direction sought with a large enough effect; inconclusive means small, poorly fitted or top-dose-only effect, or effect the other way; inactive means no such curve, though single readings can be large or run the other way.

Biological target: Cytochrome P450 1A2 (Homo sapiens) (UniProt P05177)
Sequence (P05177 whole entry, looked up): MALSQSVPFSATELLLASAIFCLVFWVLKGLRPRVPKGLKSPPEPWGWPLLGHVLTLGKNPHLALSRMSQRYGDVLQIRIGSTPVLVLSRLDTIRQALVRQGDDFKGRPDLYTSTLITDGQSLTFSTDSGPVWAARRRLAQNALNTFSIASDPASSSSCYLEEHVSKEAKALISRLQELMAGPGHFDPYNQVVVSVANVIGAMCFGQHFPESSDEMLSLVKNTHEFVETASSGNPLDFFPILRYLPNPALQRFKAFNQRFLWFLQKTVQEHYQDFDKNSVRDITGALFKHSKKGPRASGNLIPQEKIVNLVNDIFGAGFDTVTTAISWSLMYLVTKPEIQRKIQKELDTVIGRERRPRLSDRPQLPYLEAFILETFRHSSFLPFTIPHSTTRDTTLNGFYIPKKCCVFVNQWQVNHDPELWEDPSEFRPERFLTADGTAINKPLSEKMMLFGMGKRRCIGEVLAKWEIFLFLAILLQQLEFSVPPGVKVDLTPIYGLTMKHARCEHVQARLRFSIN
Assay: Cytochrome panel assay with activity outcomes
Settings: recombinant CYP, pro-luciferin dealkylation, luminescence, p450-cyp1a2; series mostly up to 57.1 µM; activity, negative = inhibition: at the top concentration
On the % scale 0 is the no-effect control and ±100 the full control effect.

Row | Compound | activity, negative = inhibition | AC50
1 | COc1ccc(CCN=CC2=C(O)CC(C)(C)CC2=O)cc1 | -18.3% | –
2 | Cc1cccc(-n2nc([N+](=O)[O-])c(=NCc3cccnc3)n2O)c1 | – | 2000 nM (active)
3 | Cc1cc(C)c2c(-n3cccc3)n[nH]c2n1 | – | 3550 nM (active)
4 | COC(=O)C(C)Sc1nc2c(cnn2-c2ccc(C)cc2)c(=O)[nH]1 (stereo not drawn) | – | 2510 nM (active)
5 | Cc1noc(C)c1-c1ccc2ncnc(N(C)C)c2c1 | – | 631 nM (active)
6 | Cc1nn(C)cc1CNC(=O)CCC(=O)O | -0.742% | –
7 | COc1ccc(OC)c(/C=N/NC(=O)c2csc3ccccc23)c1 | – | 3160 nM (active)
8 | COc1cc(C=O)ccc1OCCCOc1ccccc1C(=O)O | -8.32% | –
9 | CCc1ccccc1NC(=O)c1ccc(F)c(S(=O)(=O)N2CCC(C(N)=O)CC2)c1 | 1.23% | –
10 | CC(=O)N1CCC(=O)N(C(C)C)c2ccccc21 | -11.8% | –
11 | CCOc1ccccc1NC(=O)C1=C(C)NC(=O)NC1c1cccc(OC)c1OC (stereo not drawn) | -19.4% | –
12 | CC(c1ccc(Cl)cc1)n1c(-c2ccc3ccccc3n2)n[nH]c1=S (stereo not drawn) | – | 11200 nM (active)
13 | COC(=O)c1ccc(NC(=S)NC2CCCCC2)cc1 | – | 14100 nM (active)
14 | CNC(=O)NC(=O)CSc1nnc(-c2ccco2)n1Cc1ccccc1 | – | inactive
15 | Cc1ccc(C)c(-c2nn(-c3cc(N4CCN(CCO)CC4)ccc3[N+](=O)[O-])c(=O)c3ccccc23)c1 | -5.68% | –
16 | COc1ccc2ccccc2c1/C=C\C(=O)c1ccccc1 | – | 3160 nM (active)
17 | O=C(C1CCN(S(=O)(=O)N2CCOCC2)CC1)N1CCN(c2ccccc2)CC1 | -17.5% | –
18 | O=C1C(=O)N(Cc2ccc(Cl)c(Cl)c2)c2ccccc21 | – | 12600 nM (active)
19 | O=C(COc1ccc(/C=N/NC(=O)c2ccccc2)cc1)Nc1ccc([N+](=O)[O-])cc1 | -1.47% | –
20 | Cc1ccc(C(=O)NC(=S)Nc2cc(-c3nc4ccccc4s3)ccc2C)cc1 | -18.7% | –
21 | CN(C)c1ncc2nc(CCc3ccccc3)c(=O)n(C3CC3)c2n1 | – | 3160 nM (active)
22 | COc1cc(CC(=O)O)ccc1O | 0.616% | –
23 | C/C(=N\NC(=S)Nc1ccc(F)cc1)C1CC1 | – | 1780 nM (active)
24 | CC(=O)c1ccc(-n2c(CCC(=O)O)ccc2-c2cccs2)cc1 | – | 14100 nM (active)

Row | Compound | activity, negative = inhibition | AC50
25 | N[C@@H](Cc1ccccc1)C(=O)O | -14% [at 11.4 µM] | –
26 | CC(C)CN1CCC2(CC1)CCN(C(=O)c1cnccn1)CC2 | -7.79% | –
27 | O=C(CCNS(=O)(=O)c1cccs1)N1CCc2ccccc2C1 | – | 15800 nM (active)
28 | NC(=O)CN1CCOCCOCCOCCOCCOCC1 | -6.19% | –
29 | Cc1ccc(Nc2ncccc2C(=O)NCc2cccs2)c(C)c1 | – | 1000 nM (active)
30 | C[C@@H](N=C(N)N)C(=O)O | -4.5% [at 11.4 µM] | –
31 | CCOC(=O)c1c(NC(=O)C2C3CCC(O3)C2C(=O)O)sc(C)c1-c1ccc(C)cc1 (stereo not drawn) | 9.59% | –
32 | Cc1cc(CNC(=O)[C@@H]2C[C@H]2[C@@H](NP(=O)(c2ccccc2)c2ccccc2)c2ccccc2)nn1C | -17.4% | –
33 | O=c1cnc2cnc(Nc3ccccc3)nc2n1C[C@H]1CCCO1 | – | 794 nM (active)
34 | Cc1cccc(NC(=O)c2cc(N3C(=O)CCC3=O)ccc2Cl)n1 | -29.7% | –
35 | Cc1cc(C(C)(C)C)cc(C)c1CC1=NCCN1 | 9.92% | –
36 | O=C(O)c1cc(N=Nc2ccc([N+](=O)[O-])cc2)ccc1O | -15.2% [at 2.29 µM] | –
37 | CC(C)=NO[C@@H](C)c1cn([C@@H]2COC[C@@H]2O)nn1 | -6.31% [at 11.4 µM] | –
38 | COCCCNC(=O)CCC(=O)Nc1ccc2nc(N3CCOCC3)cc(C)c2c1 | -26.8% | –
39 | CC(C)=CCC/C(C)=C/CO/N=C1/C[C@@H](O)[C@@H](O)[C@@H]2[C@@H]3C(=O)N(Cc4ccccc4)C(=O)[C@H]3CC[C@H]12 | 3.92% [at 11.4 µM] | –
40 | COc1ccccc1CNc1nc(-c2ccc3c(c2)OCO3)nc2ccccc12 | – | 631 nM (active)
41 | O=C(NCCN1CCN(Cc2ccccc2)CC1)C1CC(=O)N(C2CCCC2)C1 (stereo not drawn) | -4.83% | –
42 | Fc1ccccc1OCCCCSc1ncccn1 | – | 14100 nM (active)
43 | CCC(C)NCc1ccc(C(=O)OC)o1 (stereo not drawn) | -12.7% | –
44 | CS(=O)(=O)Nc1cccc(-c2ccc3ncnc(NCCN4CCOCC4)c3c2)c1 | – | 25100 nM (active)
45 | C/C(=N/NS(=O)(=O)c1ccc(C)cc1)P(=O)(O)O | -10% [at 11.4 µM] | –
46 | O=C(Nc1ccc(Cl)cc1)N1CCc2[nH]c3ccccc3c2C1 | – | 3550 nM (active)
47 | COc1ccc(CNc2nc(-c3c(C)noc3C)nc3ccccc23)c(OC)c1 | – | 794 nM (active)
48 | C=CCOc1ccccc1OC[C@H](O)CNC(C)C | – | 5010 nM (active)
